Source: PubChem
Only some compounds are listed: those with a hit (about 1.8% of all), similar ones and a draw of the others.
SSB-PriA inh – K. pneumoniae PriA-SSBct interaction inhibition | 430,000 compounds, 0.6% hits | AlphaScreen SSBct-PriA binding, biotinylated peptide | AID 1272365 | inhibition, % at 33 µM; in the data active = inhibition mostly above about 37%, no sharp cut-off; inactive = mostly below about 20%;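 also: plate controls were negative control peptide for no effect and reference peptide for full effect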
PfHsp40 rescue – compounds rescuing yeast from Plasmodium falciparum HSP40 toxicity. S. cerevisiae expressing PfHsp40, growth rescue, ATP luminescence. growth rescue, % at 12.5 µM. 340,000 compounds, 0.68% hits; in the data active = growth rescue above about 28%, passing the limit was not always enough;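 also: yeast W303a lacking pdr1 and pdr3 grown in galactose medium; growth measured after three days at 30 °C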
PrPC surface inh – reduces human prion protein on the cell surface; inhibition, % at 13.8 µM; cell surface PrPC, TR-FRET read-out; 370,000 compounds, 0.43% hits; in the data active = inhibition above about 24%; also: 0% = median of the test wells and 100% = reference compound wells
MazEF act – increases E. coli MazEF RNase cleavage of RNA; activation, % at 20 µM; FAM/BHQ RNA-DNA oligo cleavage fluorescence, 5 h; AID 504720; P0AE70; 350,000 compounds, 0.32% hits; in the data active = activation above about 50%
Target sequence (P0AE70 whole entry, looked up): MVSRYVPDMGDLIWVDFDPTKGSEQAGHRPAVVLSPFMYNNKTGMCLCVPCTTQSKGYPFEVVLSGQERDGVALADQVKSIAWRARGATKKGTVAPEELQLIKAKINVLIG
PrP UTR inh – inhibition of PrP 5' UTR reporter expression. cell-based PrP 5' UTR mRNA reporter, plate reader. inhibition, % (test concentration not listed). 340,000 compounds, 0.35% hits. AID 488862; in the data active = inhibition above about 52%; also: 0 = median of the neutral control wells
The depositor's hits bear a star; / = no result shown; ! = repeats disagree.

SMILES | SSB-PriA inh | PfHsp40 rescue | PrPC surface inh | MazEF act | PrP UTR inh
COc1cccc(/C=N/Nc2ncnc3scc(-c4ccccc4)c23)c1O | / | 422* | 3 | -62 | 50
O=C1COc2ccc(S(=O)(=O)CCC(=O)N3CCN(c4cccc(Cl)c4)CC3)cc2N1 | -11 | -1 | 5 | -10 | 7
CO[C@@H](CNS(=O)(=O)Cc1ccccc1Cl)c1ccco1 | -9 | / | / | / | /
O=C(CSc1nccn(-c2cccc(F)c2)c1=O)Nc1ccc(Cl)cc1F | -3 | 173* | 10 | 7 | -11
COc1cccc(C=NNc2ncnc3scc(-c4ccccc4)c23)c1O | 44 | / | / | / | /
N#Cc1nc(COc2ccc(F)cc2)oc1N1CCCC1 | 25 | 0 | 2 | 5 | 4
C(=NNc1nc2ccccc2[nH]1)c1c[nH]c2ccccc12 | 50* | / | / | / | /
C1=C(c2sc3ccccc3c2-c2ccc(OCCN3CCOCC3)cc2)CCCC1 | 41* | -2 | 10 | 1 | -30
COc1ccc(C(=O)NNC(=O)CSc2ccccc2)cc1 | -2 | 0 | 4 | 10 | -16
CCOC(=O)c1c(SC)[nH]c2c(Cl)cccc2c1=O | -5 | 93* | -3 | -1 | -3
O=C(c1cc(COc2ccc3ncccc3c2)on1)N1CCC(O)CC1 | -7 | 0 | 9 | 6 | -26
COc1ccc(OCCCC(=O)OCC(=O)c2ccc3c(c2)NC(=O)CO3)cc1 | -10 | 1 | 5 | 1 | -9
Cc1ccc(OCC(=O)N/N=C\c2c(C)[nH]n(-c3ccccc3)c2=O)c([N+](=O)[O-])c1 | / | 155* | -2 | -1 | -6
O=C(CSc1cn(CCNC(=O)c2ccc([N+](=O)[O-])cc2)c2ccccc12)Nc1ccc2c(c1)OCCO2 | 20 | / | / | / | /
Cc1ccc2nc(N3CCN(c4cccc(C)c4C)CC3)c3nnnn3c2c1 | -13 | -1 | -3 | -1 | -1
COc1ccc(-c2ccc3c(=O)cc(-c4ccsc4)oc3c2)cn1 | -3 | -1 | -6 | 70* | -24
O=C(CN1C(=O)NC2(CCOc3ccccc32)C1=O)Nc1nc(-c2ccccn2)cs1 (stereo not given) | 111* | / | / | / | /
C=C1C(=O)OC2CC(C)C3C=CC(=O)C3(C)C(O)C12 (stereo not given) | -9 | 0 | / | -13 | 26
Cc1ccc([N+](=O)[O-])cc1N/C=C1\CCCCC1=O | / | -1 | 0 | 98* | -32
Cc1ccc(NC(=O)NNS(=O)(=O)c2ccc(Br)cc2)cc1 | -6 | -1 | -2 | 0 | -6
O=[N+]([O-])c1c(NCCCO)cc(Sc2nc3ccccc3s2)c2nonc12 | -15 | -1 | / | 114* | -16
COc1ccccc1NC(=O)CSc1nnc(-c2ccccn2)n1Cc1ccco1 | 63* | 0 | 5 | -8 | -17
COc1ccc2nc(C)cc(SCC(=O)N/N=C/c3cccc4ccccc34)c2c1 | / | 0 | 0 | 55* | -16
O=C(CNCc1ccccn1)N1CCc2ccccc2C1 | 78* | 0 | -5 | -6 | -15
C=CCCC(=O)NCC#CCOc1ccc2c(c1)OCO2 | -10 | / | / | / | /
SMILES | SSB-PriA inh | PfHsp40 rescue | PrPC surface inh | MazEF act | PrP UTR inh
CSCCC1NC(=O)N(CC(=O)N2CCc3ccccc3C2)C1=O (stereo not given) | 0 | 50* | -4 | 2 | -7
CC(Cc1cccs1)NC(=O)Nc1ccc(Cl)c(Cl)c1 (stereo not given) | -24 | 131* | 13 | 44 | -39
COc1ccccc1/C=C(\C#N)S(=O)(=O)c1ccc(C)cc1 | -16 | / | / | / | /
Cc1onc(-c2ccccc2Cl)c1C(=O)N1CCCc2ccccc21 | -3 | 0 | 2 | -2 | -45
Cc1cccc(N2C(=O)C(Oc3ccc(Cl)cc3Cl)C2C=O)c1C (stereo not given) | 4 | 280* | 8 | 8 | -17
COc1cccc2sc3cc(C#Cc4ccccn4)ccc3c(=O)c12 | 46* | 0 | 13 | -14 | -33
COC(=O)CSc1nc2cc3c(cc2cc1C)OCCO3 | -15 | 163* | 9 | 0 | -14
O=[N+]([O-])c1cc(S(=O)(=O)C(F)(F)F)ccc1N1CCN(c2ccccc2)CC1 | 47* | 1 | -2 | -4 | -19
CCCCCc1cc(=O)oc2c(C(CCN3CCCC(C)C3)c3ccc(N(C)C)cc3)c(OC)cc(OC)c12 (stereo not given) | 90* | 2 | / | -7 | 5
COc1c(C)cc(C(=O)C2CCCN(Cc3cccc4nccnc34)C2)cc1C (stereo not given) | 4 | 2 | -8 | 3 | -10
CN(C)c1ccc(/C=C/c2ccc3ccccc3[n+]2C)cc1 | 14 | 53* | -51 | 11 | 1
COC(=O)[C@]12CCCCC=C1N(CCc1ccc(OC)c(OC)c1)C(=O)[C@H](CC(=O)NCCc1ccccc1OC)C2 | / | / | 2 | / | /
CCOc1ccc(N/C=C/C(=O)c2ccc(C)cc2)c([N+](=O)[O-])c1 | / | -1 | 1 | 39 | -72
COc1ccc(C2=CC(c3ccc(F)cc3)n3nnnc3N2)cc1 (stereo not given) | -9 | 0 | -4 | -4 | -63
Cc1ccc(NC(=O)CSCC(=O)N2CCN(c3cccc(C(F)(F)F)c3)CC2)cc1 | -4 | 41* | 2 | -4 | -4
Cc1ccc(-n2ncc3c(SCc4ccccn4)ncnc32)c(C)c1 | -5 | 0 | 6 | 7 | -25
O=C(COc1ccccc1Cl)N1CCN(c2ccc(F)cc2)CC1 | -10 | 1 | -4 | 2 | -18
COc1ccc(Nc2nc(Nc3ccc(F)cc3)nc(N3CCOCC3)n2)cc1OC | 37* | / | / | / | /
CC1(c2nnc(-c3ccc(F)cc3)o2)CC(c2ccc(Cl)cc2)=NO1 (stereo not given) | -4 | 0 | -2 | 1 | -23
CCc1ccccc1N(CC(=O)NC1CCCCC1)C(=O)CCC(=O)Nc1ccccn1 | 0 | 0 | -2 | -4 | -14
CCCCC(=O)Nc1ccc(C(=O)Nc2ccc(OC)cc2[N+](=O)[O-])cc1 | 1 | 4 | -13 | 743* | -31
Cc1ccc(NC(=O)c2ccc(NCCN)c([N+](=O)[O-])c2)cc1 | 10 | 0 | -33 | 13 | -25
Cc1ccccc1S(=O)(=O)N=C(Nc1nc2ccccc2s1)c1ccccc1 | 3 | / | / | / | /
COc1ccc(C(=O)OCC(=O)Nc2ccc3c(c2)OCCO3)c(OC)c1 | -7 | 2 | -1 | 4 | -23
Cc1c(C(=O)N(Cc2ccccc2)Cc2cccs2)cnn1-c1ccc(Cl)cc1 | -6 | 117* | 8 | 4 | -38
SMILES | SSB-PriA inh | PfHsp40 rescue | PrPC surface inh | MazEF act | PrP UTR inh
COc1ccc(C)cc1NC(=O)CSc1nnc(COc2ccccc2)n1Cc1ccco1 | -2 | 1 | 14 | -1 | -14
COc1ccc(OC)c2c1C(=O)C(Cl)=C(Cl)C2=O | 1 | 613* | 1 | 0 | -6
COc1ccc(OCc2ccc(-c3nc(C#N)c(N4CCC(C(N)=O)CC4)o3)o2)cc1 | 37* | / | / | / | /
Cc1ccc(-n2ccnc2N2CCN(C(=O)c3c(F)cccc3Cl)CC2)cc1 | 62* | / | / | / | /
CCN(C(=O)c1cnc2scc(C)n2c1=O)c1ccccc1C | -3 | 40* | 1 | 10 | -1
COc1ccccc1-c1cc2nc(C)cc(=O)n2[nH]1 | 6 | / | / | / | /
CCN(CC)c1ccc(C=NNc2nc3ccccc3[nH]2)c(O)c1 | 92 | / | / | / | /
CCCCc1c(C)nc(Nc2ccc(OC)cc2)[nH]c1=O | 0 | 0 | -3 | 3 | -33
COc1cc(NC(=O)Nc2c(C)n(C)n(-c3ccccc3)c2=O)cc(OC)c1OC | 9 | 0 | 6 | 5 | -19
CCc1ccc(Nc2c([N+](=O)[O-])c(=O)oc3ccccc23)cc1 | -7 | 116* | 0 | -13 | -39
